PubChem BioAssay (NCI)
Compounds without any hit were thinned out: in the full panel of roughly 83,000, 20% have a hit.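 Single-dose data. Exposure time 48 hours. Values below 10 considered active.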 Active and inactive are the calls of the source.

Tested on: OVCAR-3 ovarian
Assay: NCI-60 one-dose screen, 48 h (100 = growth as untreated, 0 = no growth, -100 = all killed)
Conditions: 10 µM unless noted

SMILES | growth
CC(C)CCC[C@@H](C)[C@H]1CC[C@H]2[C@@H]3CC=C4C[C@@H](C(C(=O)O)C(=O)O)CC[C@]4(C)[C@H]3CC[C@]12C | -73.5% (active)
CCN1CCN(c2cc(C(=O)Nc3nc(-c4cc(OC)c(OC)c(OC)c4)cs3)cc(C(F)(F)F)c2)CC1 | 81.3% (inactive)
N#Cc1nn(-c2cc(=O)[nH]c3ccc(Cl)cc23)c(N)c1C#N | 108% (inactive)
CN(C)CCCn1c2c(c3ncccc3c1=O)C(=O)c1ccccc1-2 | 57.4% (inactive)
COc1cc(-c2nc3cc(Cl)c(Cl)cc3[nH]2)ccc1OCC(=O)N=Nc1c(O)[nH]c2ccc([N+](=O)[O-])cc12 | 36.1% (inactive)
C=CC(=O)NCc1ccc(Nc2nccc(-c3ccc(N4CCCC4)c(C#N)c3)n2)cc1 | 33.4% (inactive)
CSc1nnc(-c2cnn3c2NC(c2ccccc2)C3)n1-c1ccc(C(F)(F)F)cc1 (stereo not drawn) | 37.6% (inactive)
N=C(N)c1ccc(-c2ccc(-c3ccc(Cl)cc3)s2)nc1 | -93% (active)
O=C(OCc1ccc2c(Cl)cc(Cl)c(O)c2n1)n1cncn1 | 30.7% (inactive)
Cn1ccc2c3c(ccc21)CC3=O | 117% (inactive)
O=C1c2ccc3c4ccc5c6c(ccc(c7ccc(c2c37)C(=O)N1CCC[P+](c1ccccc1)(c1ccccc1)c1ccccc1)c64)C(=O)N(CCC[P+](c1ccccc1)(c1ccccc1)c1ccccc1)C5=O | 37.4% (inactive)
CCn1c(=S)[nH]c2c(=O)n(C)c(=O)n(C)c21 | 121% (inactive)
N#CC1=C(N)Oc2c(sc3c(F)cccc23)C1c1ccc(F)cc1 (stereo not drawn) | 10.9% (inactive)
